This is a sample that favours compounds with a hit; in the whole collection about 2.4% have one here.
HTT-AS act: HTT-AS promoter activation. HEK293 HTT-AS promoter firefly luciferase reporter, 24 h; response scale: percent change from vehicle, -100% = no light. Potency, µM (doses to about 57.5 µM), without a hit: top-dose activity change, positive = activation, hits mostly activators. hit rate 0.24% among 48,000; further: nearly all actives have a fitted effect of over 55% in size
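Luminescence was read after Dual-Glo reagent and a 10 min room-temperature incubation. Values were normalized to vehicle (0% activity) and zero RLU (-100% activity). Reporter HEK293 cells had been exposed to compounds (up to 57.5 uM final) for 24 h.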
HTT promoter inh: inhibitors of huntingtin promoter activity; AID 1508623; hit rate 0.93% among 48,000; HEK293 HTT promoter firefly luciferase reporter, 24 h; Potency, µM (titrated, usually from 57.5 µM), without a hit: top-dose activity change, negative = inhibition, most hits filed as inhibitors; further: nearly all actives have a fitted effect of over 50% in size
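Firefly luciferase signal from promoter-reporter HEK293 cells was scaled between vehicle (0%) and zero RLU (-100%). Compounds were tested at final concentrations of up to 57.5 uM over 24 h at 37 degrees C. PTC124 at 50 uM final served as control inhibitor.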
NTMT1 inh: NTMT1 methyltransferase inhibition; Q9BV86; NTMT1 MTase-Glo SAH luminescence, purified enzyme; Potency, µM (highest dose often 114 µM), without a hit: top-dose activity change, negative = inhibition, hits mostly inhibitors; hit rate 2.5% among 59,000; AID 1645870;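 further: plate controls were DMSO vehicle for no effect and no enzyme for full effect; nearly all actives have a fitted effect of over 65% in size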
Target sequence (Q9BV86 whole entry, looked up): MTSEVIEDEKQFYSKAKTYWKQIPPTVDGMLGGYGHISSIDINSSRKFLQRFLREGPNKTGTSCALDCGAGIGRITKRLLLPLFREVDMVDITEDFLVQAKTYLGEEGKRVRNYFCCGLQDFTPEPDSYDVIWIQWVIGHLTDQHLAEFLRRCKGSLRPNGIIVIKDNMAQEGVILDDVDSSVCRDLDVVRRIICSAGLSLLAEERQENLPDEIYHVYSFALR
* marks the source's active call; other numbers are inactive results; ? = inconclusive; / = not tested or not shown; ! = not confirmed by another sample; [ ] = dose if it differs, or a comment. The call rests on the fitted dose curve; in most records, active means well fitted curve in the direction sought with a large enough effect; inconclusive means small, poorly fitted or top-dose-only effect, or another doubt; inactive means no such curve, though single readings can be large; an effect the other way counts as inactive or inconclusive. Potency means the concentration at half of the fitted maximal effect.

SMILES	HTT-AS act	HTT promoter inh	NTMT1 inh
C[Se]CCC(N)C(=O)O (stereo not given)	-17.4%[116 µM]	-8.3%[116 µM]	15.6µM*!
Cc1ccc(CNS(=O)(=O)c2cc3c(cc2Cl)NC(=O)CO3)o1	-3.7%	2.9%	89.1µM*
Cc1ccc(NC(=O)c2ccc(F)c(S(=O)(=O)NCCc3ccccc3)c2)cc1F	-39.2%	28.2µM*	1.6%
CCOc1ccccc1NC(=O)c1c(NCc2ccc(C)o2)sc2c1CCCCC2	-12.1%	-5.6%	25.1µM*
N#Cc1ncc(C(=O)OCC(=O)NC2C3CC4CC(C3)CC2C4)cn1 (stereo not given)	/	/	8.0%
Cc1ccc(Cn2c(C)c3cnn(CC(=O)N4CCN(c5ccc(F)cc5)CC4)c(=O)c3c2C)cc1	-85.5%	14.1µM*	?
CCNC(=O)Nc1ccc(Oc2ncnc(N)c2/C=N/OC)cc1Cl	/	/	8.2%
COc1ccc(-c2noc(-c3cccnc3NCc3ccco3)n2)cc1	11.2µM*	69.6%	-2.3%
CC1CCc2onc(C(=O)N3CCN(c4cccc(C(F)(F)F)c4)CC3)c2C1 (stereo not given)	-28.4%	-28.0%	14.3%
COc1ccccc1CCNC(=O)C(=O)NCC(c1cccnc1)N1CCN(c2ccccc2)CC1 (stereo not given)	-43.8%	12.6µM*	-3.2%
N[C@@H](Cc1ccc(O[S+](=O)([O-])c2cccc3cccnc23)cc1)C(=O)N1CCN(c2ccccc2)CC1	/	/	-13.5%
Cc1nnsc1C(=O)Nc1ccc(-n2nc(C(F)(F)F)cc2C(F)(F)F)cc1	/	/	3.4%[57.5 µM]
Cc1ccc(CN2CCc3nc(Nc4ccc5c(c4)OCCO5)ncc3C2)cc1	-2.5%	-12.1%	2.8%
COc1ccccc1/C=C/C(=O)NCCc1nc2ccccc2n1CCOc1ccc(C)cc1	/	/	14.8%
CC1(C)CCCC2(C)C1C(=O)C=C(C(=O)O)C2(O)C(=O)O (stereo not given)	/	/	-13.3%[57.5 µM]
COc1cc(Cl)ccc1C(=O)Nc1nc(-c2ccccc2)cs1	/	/	7.7%[57.5 µM]
O=C(C(Cc1cccc(C(F)(F)F)c1)NS(=O)(=O)c1cc(F)c2c(c1)CCNC2)N1CCCC1 (stereo not given)	/	/	7.1%[57.5 µM]
O=C(Cn1nc(-c2ccc(F)cc2)ccc1=O)NCCc1ccccc1	/	/	79.4µM*
COc1ccc(CCNS(=O)(=O)c2ccc3c(c2)CC(C)N3C(=O)C2CCC2)cc1OC (stereo not given)	-24.2%	?	-2.2%
CNCc1ccc(-c2[nH]c3cc(F)cc4c3c2CCNC4=O)cc1	-6.4%	5.5%	6.31µM*!
Cc1ccc(NS(=O)(=O)c2ccccc2C(=O)Nc2nc(-c3ccccc3)cs2)cc1	/	/	13.8%
CCCn1cnc2c(NCc3ccc(C)s3)nc(N[C@H](CC)CO)nc21	/	/	11.7%
CCCCN=C(N)N=C(N)N	1.9%	-4.4%	/
CCC(=O)Nc1cc(-c2nc3cc(C)cc(C)c3o2)ccc1C	?	46.6%	3.4%
CC(C)CC(=O)OC1OC=C(CO[C@@H]2O[C@H](CO)[C@@H](O)[C@H](O)[C@H]2O)C2CC(O)C(O)(CO)C12 (stereo not given in full)	/	/	9.4%[29.8 µM]
SMILES	HTT-AS act	HTT promoter inh	NTMT1 inh
CC(C)n1c(=O)cc(N[C@@H](C)c2ccccc2)[nH]c1=O	/	/	-16.9%
CN1CCN(C2CCC(n3cc(-c4ccc(Oc5ccccc5)cc4)c4c(N)ncnc43)CC2)CC1 (stereo not given)	/	/	28.2µM*!
COc1cc(OC)cc(-c2cc3nc(C)c(CCC(=O)NCCc4cccc(C)c4)c(C)n3n2)c1	-70.8%	?	8.9%
O=c1c2cc3c(nc2ncn1Cc1ccc(Cl)cc1)CCCC3	0.7%	1.6%	?
CCCCN(CC)c1nc(C)nc2c1c(C)cn2-c1c(C)cc(C)cc1C	/	/	1.5%[57.5 µM]
O=C(O)c1ccc(-n2cccc2/C=C2\SC(=O)N(Cc3ccc(F)cc3)C2=O)cc1	/	/	79.4µM*
COC1CC(=O)C23C(=O)NC(CC(C)C)C2C(C)C(C)=CC3/C=C(\C)CCC(O)C1O (stereo not given)	/	/	8.6%[29.8 µM]
CCOc1ccccc1CNC(=O)c1ccc2c(c1)sc1nc(-c3ccccc3)cn12	?	10.5%	-11.0%
FC(F)(F)c1ccccc1-c1nc(NCc2ccc(-c3ccc4c(c3)OCCO4)cc2)c2ccccc2n1	/	/	11.9%
Cc1ccc2nc3sc(C(=O)N4CCOCC4)cc3cc2c1	/	/	0.6%[57.5 µM]
COc1ccc2c(c1)CCc1c(C(=O)Nc3cc(OC)c(Cl)cc3OC)noc1-2	-6.3%	-7.6%	10.2%
COc1cc(CNC(=O)c2ccc3nc(Cc4ccccc4)oc3c2)cc(OC)c1OC	-44.9%	14.1µM*	6.4%
Cc1cccc(NC(c2cccc(Cl)c2)c2ccc3cccnc3c2O)n1 (stereo not given)	-38.5%	10µM*	13.9%
CCOc1ccc(CCNC(=O)c2cc3sccc3n2Cc2ccc(F)cc2F)cc1OCC	/	/	18.0%
CCOC(=O)CC(NC(=O)CCc1c(C)nc2cc(-c3ccccc3)nn2c1C)c1ccc(C)cc1 (stereo not given)	-80.1%	2.51µM*	-1.3%
CC(=O)Nc1nc(-c2ccc3c(c2)CCN3C(=O)c2ccccc2C)c(C)s1	/	/	-5.4%
CC(=O)N1CCCc2cc(S(=O)(=O)N3CCCC(C(=O)N4CCN(c5ccccc5F)CC4)C3)ccc21 (stereo not given)	-34.2%	10µM*	-1.9%
Cc1ccccc1NC(=O)Cn1c(=O)n(CCCC(=O)NCc2ccc3c(c2)OCO3)c(=O)c2ccccc21	1.4%	-2.7%	89.1µM*
COc1ccc(-c2nc3ccccc3o2)cc1NC(=O)COc1ccc(C)c(C)c1	?	22.7%	-19.1%
Cc1ccc(NS(=O)(=O)c2cc3c(cc2N(C)CCN(C)C)NC(=O)CC3)cc1C	/	/	-1.5%
CC(O)(C(=O)C1CC1(CO)COC1OC(CO)C(O)C(O)C1O)C1C(O)CC2C3CC=C4CC(O)CC(O)C4(C)C3C(O)CC21C (stereo not given)	/	/	-8.3%[12.6 µM]
Cc1cc2ccccc2n1-c1ccc(C(=O)N2CCC(C(=O)NCc3ccc(Cl)cc3)CC2)s1	-39.4%	14.1µM*	-4.7%
O=C(CN(c1cccc(C(F)(F)F)c1)S(=O)(=O)c1ccccc1)Nc1cccc(Cl)c1	-40.1%	28.2µM*	6.7%
Cc1ccc(S(=O)(=O)NCC(=O)Nc2nc(-c3ccccc3)cs2)cc1	/	/	-7.4%[57.5 µM]
CCOC(=O)N1CCc2c(sc(NCc3cccs3)c2C(=O)Nc2cc(OC)ccc2OC)C1	-16.2%	-9.4%	34.5%
SMILES	HTT-AS act	HTT promoter inh	NTMT1 inh
CCCCCCCCCCCCCC#CC(=O)[C@@H]1COC(C)(C)N1C(=O)OC(C)(C)C	/	/	-4.4%
FC(F)(F)c1cccc(N2CCN(c3nc4ccccc4n4cnnc34)CC2)c1	-34.3%	?	-2.6%
CC(=O)O[C@@H]1[C@H](O[C@@H]2OC[C@](O)(CO)[C@H]2O)[C@@H](O[C@@H]2O[C@@H](C)[C@H](O)[C@@H](O[C@@H]3O[C@H](CO)[C@@H](O)[C@H](O)[C@H]3O)[C@H]2O)[C@H](OC(=O)[C@]23CCC(C)(C)C[C@H]2C2=CCC4[C@@]5(C)C[C@H](O)[C@H](O[C@@H]6O[C@H](C(=O)O)[C@@H](O)[C@H](O)[C@H]6O)[C@@](C)(C(=O)O)C5CC[C@@]4(C)[C@]2(C)CC3)O[C@@H]1C (stereo not given in full)	/	/	5.7%[6.45 µM]
CCCNC(=O)c1cn2ncnc(Nc3cc(C(=O)NC4CC4)ccc3C)c2c1C	/	/	9.9%
COc1ccc(Nc2cc(C(=O)NCc3ccccc3)c3ccccc3n2)c(OC)c1	16.1%	5.8%	-3.5%
O=c1cc(-c2ccccc2)oc2cc(O)c(O)c(O)c12	?	21.6%	28.2µM*!
Cc1ccc(-c2c(C)n3c4c(=O)n(C)c(=O)n(C)c4nc3n2CCCO)cc1	-61.8%	10µM*	?
CC(=O)N1CCN(c2ccc(NCc3ccccc3)cc2)CC1	/	/	-14.9%
CCCCNC(=O)c1cnn2c(C)c(Cc3c(C)cc(C)cc3C)c(C)nc12	-59.1%	?	0.0%
